From the supplement of paper PMC10515830
Counter-ions that a name gives are not always drawn.

Assays:
Settings in all cases: 10 µM; exposure time 6 h
[1] = tested on: Danio rerio larvae (5 dpf); assay: difference in excitability vs DMSO (percentage points); higher = more excitable than DMSO
Outline: (§1)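 Wild-type 5 dpf zebrafish larvae in 96-well plates were given 100 µL egg water containing library compound at 10 µM final for 6 h. After 3 h of exposure, plates at 28.5 ℃ were photographed every 6 s during a 3-h programme of moving lines and 100 ms, 400Hz tones. Z-LaP Tracker (a DeepLabCut model) quantified each behaviour, averaged over 48 larvae per compound. Values are the compound mean minus the DMSO-vehicle control, in percentage points.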

[2] = tested on: Danio rerio larvae (5 dpf); assay: difference in startle response vs DMSO (percentage points); higher = stronger startle than DMSO
Outline: as §1

[3] = tested on: Danio rerio larvae (5 dpf); assay: difference in activity during first hour vs DMSO (percentage points); higher = more activity than DMSO
Outline: as §1

[4] = tested on: Danio rerio larvae (5 dpf); assay: difference in habituation to acoustic stimuli vs DMSO (percentage points); higher = more habituation than DMSO
Outline: as §1

[5] = tested on: Danio rerio larvae (5 dpf); assay: difference in combined optomotor response to red, green and blue moving lines vs DMSO (percentage points); higher = stronger optomotor response than DMSO
Outline: as §1

SMILES	difference in excitability [1]	difference in startle response [2]	difference in activity during first hour [3]	difference in habituation to acoustic stimuli [4]	difference [5]
Cc1cnc(NC(=O)C2=C(O)c3ccccc3S(=O)(=O)N2C)s1 [Meloxicam]	5.53	6.51	-3.33	3.11	4.63
CNS(=O)(=O)Cc1ccc2[nH]cc(CCN(C)C)c2c1 [Sumatriptan (succinate)]	7.61	3.38	-12.9	5.35	-4.54
COCCCC/C(=N\OCCN)c1ccc(C(F)(F)F)cc1 [Fluvoxamine (maleate)]	13.2	-1.76	-21.1	-3.73	5.3
CCCCCCOC(=O)NC(=N)c1ccc(NCc2nc3cc(C(=O)N(CCC(=O)OCC)c4ccccn4)ccc3n2C)cc1 [Dabigatran etexilate]	7.34	2.07	-7.27	0.895	2.07
Cc1cnc(C(=O)NCCc2ccc(S(=O)(=O)NC(=O)NC3CCCCC3)cc2)cn1 [Glipizide]	0.585	1.17	-9.11	5.88	8.81
CCCCC[C@H](O)/C=C/[C@H]1[C@H](O)CC(=O)[C@@H]1C/C=C\CCCC(=O)O [Prostaglandin E2]	16.7	-5.41	2.46	4.14	5.15
CC(C)NCC(O)c1ccc(NS(C)(=O)=O)cc1 (stereo not given) [Sotalol (hydrochloride)]	-4.39	-2.26	12	-2.03	-2.43
C[C@@H](c1ncncc1F)[C@](O)(Cn1cncn1)c1ccc(F)cc1F [Voriconazole]	4.54	3.6	-18.9	3.51	5.07
Oc1ccc(C2CNCCc3c2cc(O)c(O)c3Cl)cc1 (stereo not given) [Fenoldopam (mesylate)]	9.9	-2.3	4.74	-1.52	-1.12
COC(=O)CCc1ccc(OCC(O)CNC(C)C)cc1 (stereo not given) [Esmolol (hydrochloride)]	-2.69	4.98	5.19	-2.83	10.6
CCC1(c2ccccc2)C(=O)NCNC1=O [Primidone]	3.77	4.38	11.2	-0.65	9.02
C=C1/C(=C\C=C2/CCC[C@]3(C)[C@@H]([C@H](C)CCCC(C)(C)O)CC[C@@H]23)C[C@@H](O)C[C@@H]1O [Calcitriol]	7.32	-3.08	-9.65	5.79	-3.39
